Only some compounds are listed: those with a hit (about 2.4% of all), similar ones and a draw of the others.
D2 ag-1: HTS Assay for Allosteric Agonists of the Human D2 Dopamine Receptor: Primary Screen for Agonists; D(2) dopamine receptor (Homo sapiens), P14416; HEK293 T-REx D2 cells, calcium flux agonist mode; activation, % at 2 µM; 0.53% of 340,000 active;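 active = activation over 3 SD above normal in the single-dose calcium agonist read, cut at about 30% in these data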
Target sequence (P14416 whole entry, looked up): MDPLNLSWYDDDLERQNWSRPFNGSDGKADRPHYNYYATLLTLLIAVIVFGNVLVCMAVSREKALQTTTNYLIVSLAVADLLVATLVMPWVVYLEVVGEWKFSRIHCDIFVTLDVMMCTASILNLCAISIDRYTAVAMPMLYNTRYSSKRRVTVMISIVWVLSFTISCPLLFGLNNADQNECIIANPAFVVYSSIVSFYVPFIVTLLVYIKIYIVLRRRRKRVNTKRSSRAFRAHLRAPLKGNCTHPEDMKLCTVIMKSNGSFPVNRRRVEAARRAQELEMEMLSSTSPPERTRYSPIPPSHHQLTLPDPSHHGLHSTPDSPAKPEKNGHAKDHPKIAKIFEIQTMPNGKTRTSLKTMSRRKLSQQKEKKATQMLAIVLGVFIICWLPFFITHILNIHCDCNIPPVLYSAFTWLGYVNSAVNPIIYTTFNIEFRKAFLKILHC
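In this primary screen, compounds producing a positive calcium signal within 180 s of addition to tetracycline-induced, force-coupled HEK293 Trex D2 cells are flagged; cells are dye-loaded with a no-wash calcium kit beforehand.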
D2 ag-2: Beta-Arrestin HTS for Positive Allosteric Modulators of the Human D2 Dopamine Receptor: Agonists; 0.084% of 360,000 active; DiscoveRx PathHunter D2 beta-arrestin, luminescence, 90 min; 100% = 57 uM dopamine signal; D(2) dopamine receptor (Homo sapiens), P14416; AID 624465, 2012; activation, % (no concentration beside the values); in the data active = activation above about 40%; inconclusive = between about 15% and that limit
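Agonist mode: compounds alone added to overnight-plated D2 PathHunter cells for 90 min at 37 C, with 57 uM final dopamine (EC100) defining full response. Beta-arrestin recruitment detected by chemiluminescent reagent, read after 1 h at ambient temperature.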
D2 PAM-1: HTS Assay for Positive Allosteric Modulators of the Human D2 Dopamine Receptor: Primary Screen for Potentiators. HEK293 T-REx D2, calcium flux, EC20 dopamine potentiation. potentiation, % at 10 µM. 0.34% of 340,000 active;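 active = potentiation over 3 SD above the plate norm, cut at about 30% in these data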
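Calcium flux readout, no-wash dye, 1 read/s. Inducible HEK293 Trex D2 line, overnight 30 C. Compound alone 180 s (agonist flags), then EC20 dopamine, another 180 s to score potentiation.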
D2 antag: HTS Assay for Allosteric Antagonists of the Human D2 Dopamine Receptor: Primary Screen for Antagonists. D(2) dopamine receptor (Homo sapiens), P14416. HEK293 TREx D2 cells, calcium flux, dopamine EC80. inhibition, % at 10 µM. 2% of 340,000 active. AID 485344, 2010; in the data active = inhibition above about 30%; inactive = below that, where a call was filed
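Antagonism is scored as inhibition of an EC80 dopamine-evoked calcium signal in a force-coupled, tetracycline-inducible HEK293 T-REx D2 line, with compound present 180 s before agonist.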
D2 PAM-2: Beta-Arrestin HTS for Positive Allosteric Modulators of the Human D2 Dopamine Receptor: Potentiators | D(2) dopamine receptor (Homo sapiens), P14416 | DiscoveRx D2 beta-arrestin cells, luminescence, 90 min; 100% = 57 uM dopamine signal | potentiation, % (concentration not given with the values) | 0.23% of 360,000 active | AID 624464, 2012; in the data active = potentiation above about 50%; inconclusive = mostly about 30% to 49%
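PathHunter D2 cells, attached overnight at 37 deg C, received compound in DMSO plus dopamine at EC20 (50 nM final) for 90 min at 37 deg C. Beta-arrestin recruitment was read as luminescence after 1 h with detection reagent at ambient temperature.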
Each line names hits and unclear results; the compound was inactive in the other large screens.

O=C1/C(=C\c2cc(Cl)c(O)c(Cl)c2)SC(=S)N1Cc1ccccc1	D2 antag 69
COC(=O)C(C(C)=O)C1=C/C(=N\S(=O)(=O)c2ccc(C)cc2)c2ccccc2C1=O (stereo not given)	D2 PAM-2 50.1
COc1ccc2c(c1)OCC(O)(c1ccccc1)C2=O (stereo not given)	none (no result: D2 ag-1, D2 PAM-1, D2 antag)
COc1cc(OC)c(OC)cc1CNC(=O)c1cc(S(=O)(=O)N2CCOCC2)ccc1F	none
COc1ccc(-c2cc(C(=O)N3CCOCC3)no2)cc1	D2 antag 35
COc1ccccc1N(CC(O)Cn1c(C)nc2ccccc21)S(=O)(=O)c1ccccc1 (stereo not given)	none
NC(=O)c1ccccc1NC(=O)CN1CCOCC1	D2 antag 31.4
COc1ccccc1OCc1ccc(C(=O)N2CCN(C(=O)c3ccco3)CC2)cc1	D2 antag 35
O=C(c1cccc([N+](=O)[O-])c1)N1CCN(C/C=C/c2ccccc2)CC1	none
Cc1ccc(C)c(SCC(=O)Nc2oc(C)c3c(C)n[nH]c(=O)c23)c1	none
O=C1c2[nH]nc(-c3ccccc3O)c2C(c2cccc(Br)c2)N1Cc1ccncc1 (stereo not given)	none (no result: D2 ag-2, D2 antag, D2 PAM-2)
CCOc1ccc(-c2nnc(N)s2)cc1	D2 PAM-1 73.9
CC(C)N1CC(COc2ccc(Br)cc2)OC1=O (stereo not given)	D2 antag 41.2
CN(C)CCCNc1oc(/C=C/c2ccc(F)cc2)nc1C#N	none (no result: D2 ag-2, D2 antag, D2 PAM-2)
Cc1cccc(Nc2nc3c(c(=O)n(C)c(=O)n3C)n2Cc2ccccc2)c1	D2 PAM-1 45.6
O=C(N/N=C/c1ccccc1OC(F)F)C1=COCCO1	D2 antag 32.5
COC(=O)C(C)Sc1nnc(SC(C)C(=O)OC)s1 (stereo not given)	D2 antag 40
CCn1c(SCC(=O)Nc2ccc(C(=O)OC)cc2)nc2cccnc21	D2 PAM-1 35
CCOC(=O)c1c(C)oc2nc(C)nc(NCC3CCN(Cc4ccc(F)cc4)CC3)c12	none (no result: D2 ag-2, D2 antag, D2 PAM-2)
COc1ccc(/C(N)=N/OC(=O)c2cccc([N+](=O)[O-])c2C)cc1OC	D2 ag-2 inconclusive, D2 PAM-2 93.2
COCCNC(=O)CN(C(=O)c1ccc(N2CCCC2)nc1)c1ccc(Cl)cc1	D2 PAM-1 34
CCN(CC(=O)Nc1cc(Cl)ccc1C)C(=O)CCOc1ccccc1C	D2 antag 31.2
CCOC(=O)c1ccc(NS(=O)(=O)c2ccc3c(c2)CCN3C(=O)CC)cc1	none (no result: D2 ag-2, D2 antag, D2 PAM-2)
CCn1cc(C(=O)NCC(=O)OC)c2cc(OC)c(OC)cc2c1=O	none
Cc1ccc(-c2c(C(=O)N3CCOCC3)oc(=O)c3ccccc23)cc1	none
CCOc1ccc(NCc2cccn2-c2nnc(N3CCC(C(=O)NCc4ccccc4Cl)CC3)s2)cc1	none (no result: D2 ag-2, D2 antag, D2 PAM-2)
CCC(=O)N1CCC1(C)C(=O)Nc1ccc2nc(C)ccc2c1 (stereo not given)	none (no result: D2 ag-1, D2 PAM-1, D2 antag)
Cn1c(=O)n(C)c2cc(N3CCCCC3)c(NC(=O)Nc3ccc(Br)cc3)cc21	none (no result: D2 ag-2, D2 antag, D2 PAM-2)
Cc1ccc(-c2csc(NC(=O)C[n+]3cc(-c4ccc(C)cc4)n4c3CCC4)n2)cc1	none
Cn1c(=O)c2c(n3ncnc13)NC(=O)CC2c1cccc(F)c1 (stereo not given)	none (no result: D2 ag-2, D2 antag, D2 PAM-2)
O=C(NCC1CCCN(Cc2ccccc2F)C1)c1cccc(C(F)(F)F)c1 (stereo not given)	D2 antag 31.5
CC(=O)Nc1ccc(OCC(O)CN2CCN(S(=O)(=O)c3ccc(NC(C)=O)cc3)CC2)cc1 (stereo not given)	none
CCOC(=O)C1(C)C=C(Nc2ccc(O)cc2)C(=O)N1c1ccc(O)cc1 (stereo not given)	D2 ag-2 inconclusive, D2 PAM-2 104
Cc1ccc(S(=O)(=O)N2CCCCC2)cc1NC(=O)COC(=O)C1=COCCO1	D2 PAM-1 38.0
Cc1cc(C)cc(-n2ccnc2SCC(=O)Nc2ccc(C)cc2C)c1	none (no result: D2 ag-2, D2 antag, D2 PAM-2)
COc1ccccc1C(=O)NCC(=O)N1CC=C(c2ccccc2)CC1	D2 antag 30.2
N/C(Cn1cncn1)=N\OC(=O)c1ccc(Cl)cc1Cl	none
O=C(c1cc2c(s1)-c1ccccc1OC2)N1CCc2ccccc2C1	D2 antag 33
C=CCN(C(=O)c1csnn1)C(C(=O)NCc1ccc(F)cc1)c1ccccc1 (stereo not given)	D2 antag 52
CNC(=O)NC(=O)CN1C(=O)NC2(CCOc3ccccc32)C1=O (stereo not given)	D2 antag 31
COc1cc(-c2nc3ncccn3c2Nc2ccc(C)cc2C)ccc1O	none (no result: D2 ag-2, D2 antag, D2 PAM-2)
Cc1ccc(NC(=O)C2CCCN(c3nnc(C)c4c(C)n(-c5ccccc5)nc34)C2)cc1Cl (stereo not given)	none (no result: D2 ag-2, D2 antag, D2 PAM-2)
Cc1cccc(CSc2nc3ccccc3c(=O)n2C)c1	D2 antag 34.9
NC(=Nc1ccccc1)Nc1ccccc1	D2 ag-1 79, D2 antag 56
CCC(C)c1ccc(OCC(=O)Nc2cccc(-c3nc4ncccc4o3)c2)cc1 (stereo not given)	none (no result: D2 ag-2, D2 antag, D2 PAM-2)
Cc1nc(NC(=O)CSc2nncs2)c(Cl)cc1Cl	none
CCOc1ccc(NC(=O)CSC2=Nc3ccccc3C3=NC(CC(=O)NCc4ccccc4OC)C(=O)N23)cc1 (stereo not given)	none (no result: D2 ag-2, D2 antag, D2 PAM-2)
c1ccc(N=C(c2cccs2)N2CCOCC2)cc1	D2 antag 31.8
CCOC(=O)c1c(NC(=O)c2cc3nc(-c4ccc(OC)cc4)cc(C(F)(F)F)n3n2)sc2c1CCC(C)C2 (stereo not given)	none (no result: D2 ag-1, D2 ag-2, D2 antag, D2 PAM-2)
CCn1cc(C(=O)OCc2ccc(F)cc2)c(=O)c2ccc(C)nc21	D2 PAM-1 35
Cc1ccc(Cl)cc1NC(=O)COC(=O)c1ccc(N2CCCC2)c([N+](=O)[O-])c1	D2 antag 57.2 (no result: D2 ag-2, D2 PAM-2)
C=CCc1ccc(OCCCNCc2ccccc2)c(OC)c1	D2 antag 62
CNC(=S)NC1CC2CCCC(C1)N2Cc1ccccc1OC (stereo not given)	none
CCOc1ccc(NC(=O)CN(C)c2nnnn2-c2ccccc2)cc1OCC	D2 antag 35.1
OC1CCN(C(=S)NCCc2ccccc2)CC1	none
CC(=O)N1CCc2c(sc3c2c(=O)n(-c2ccc(C)cc2)c(=O)n3Cc2c(F)cccc2Cl)C1	none (no result: D2 ag-2, D2 antag, D2 PAM-2)
Cc1sc2nc(CSc3ccccc3)nc(NCCN(C)C)c2c1C	none
